Experimental findings from the supplement of paper PMC6555819 are described below.

The test concerns PPARg:RXRa 90nM:30nM, anti-RXR (NR concentration 90 nM, RXRa partner concentration 30 nM). Kind of test: PBM binding z-score (relative to random genomic background probes); higher = stronger binding; sequences stand for … in GC…GCGATTGACAGCGTAGAATGAAGG
In short, it runs like this:
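Probes were double-stranded and carried 34-nt variable regions with direct-repeat seeds, single-nucleotide variants, half-site ablations and random human genomic background sequences, printed on custom Agilent 4×180K protein-binding microarrays. Arrays were incubated 1 h with ligand-free nuclear receptor dimers in PBS pH 7.4, 2% milk, 0.02% Triton X-100, 1 mM DTT, 0.2 mg/mL BSA and 0.4 mg/ml salmon testes DNA. Antibodies against each partner (one per run) detected binding, and scanned fluorescence was regression-normalized. Binding z-scores use the random background probes as reference.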
Sequence TCTCGGAGGACACGAAGGTCAGAGCTTTCCAGAG gave a PBM binding z-score of 1.96.

On to GCGACTGGGGCAATGCAGGTTACCATAAGGTTGG, for which the PBM binding z-score turned out to be 0.69.

For the sequence TCTAGTTGGTCAAAGGTCACACATTCGAAATGCG, the PBM binding z-score turned out to be 10.5.

Regarding CCGTCTGGGGCAGAAAGGTTACCATACCATCCGG, the PBM binding z-score is 0.988.

Regarding GCTTACGGGTCAAAGGTTGTAGCATGAATAGAAT, the PBM binding z-score came to 9.31.

As to GCTAGTTGGTCAGTAAAAGGTTACACACCGGTCG, the PBM binding z-score worked out at 1.46.

On to ATCGAAAGGTCGACGAGCTGAGTATACACCGTTT, for which the PBM binding z-score came out at 1.72.

The sequence ACGATTAGTTGACTTAGGGCAACCGATACGACGC displayed a PBM binding z-score of -0.124.

TCTATTAGTTGACGGGCAACCGACGAGTCCGTTT displayed a PBM binding z-score of 2.48.

CAAACTAGGTCAGGGTCAAAGTCGGTTTGTGCCA: the PBM binding z-score is 7.73.

TCATATAGGTAATACAGGTGAAAGCCGGCATCTA: the PBM binding z-score was determined as 3.35.

As for TCTTGTAGATCAAGCAGGTAAAGAAAGCCTGAGT, the PBM binding z-score is 1.62.

The sequence AGAATGAGCTTATACGTAGATCAGGGAAGAAAGT gave a PBM binding z-score of -0.597.

With TCTTGTCGATCAATAGAGGTTAAGAAAGTGCGCT, the PBM binding z-score worked out at 1.98.

TATATAGGGTCAAAGGCCAGAGTACGAATGTCGA gave a PBM binding z-score of 7.54.

The sequence CCTAGTTGGTCAGGGTCACACACGCTATAGGTAC yielded a PBM binding z-score of 2.6.

TCGAGTAGGTTACCAATGGGGCAATCAGCTTTCT displayed a PBM binding z-score of 1.13.

For CGTCCAAGGTCAAAGTTCAGTGAAGAGATGACGG, the PBM binding z-score amounted to 8.24.

In turn, ATCTCTAGGTAACCAAGTTCAGTAAATGCCGAAC showed a PBM binding z-score of 0.989.

Consider TCTATTAGTTGATCAGGGCAACCGAAACAGCGGA, for which the PBM binding z-score was 2.67.

Consider AGTCAATGTTCAGGACGAGGTAACGTAAAGCACG, for which the PBM binding z-score was -0.0574.

In turn, ACTAGTTTGTCAGCTGAGGTCACACACAATTCGG displayed a PBM binding z-score of 1.86.

In the case of ATCTCTAGGGAAGACTCAGTTCAGTGAAGAACGC, the PBM binding z-score is -0.307.

ATCTCTAGGTAAGACTCAGTTCAGTGACGAACGC showed a PBM binding z-score of 0.176.

GCTTACGGGTCAAAGGTTATTGCATGAATAGAAT gave a PBM binding z-score of 10.8.

On to AGAGCGAGGGCACGCTGAGTTGATAGCAGAGTAG, for which the PBM binding z-score is -0.152.

Sequence GCTATTACTTGAAAGGGCAACCGAATGATTCTCG showed a PBM binding z-score of 0.0562.

In the case of ACAGACAGGTGATGAAGTTAACTCAGGCTATCAT, the PBM binding z-score was -0.038.

With CCTAGTTCGTCAAGGTCACACACGCTATAGGTAC, the PBM binding z-score amounted to 2.23.

AATACAGGGTCATCGTAGGCCGGAGTACGCACAG: the PBM binding z-score turned out to be 4.59.

Turning to CAATCTAGGTCACCGGAAGGTCAAAGTCCGCATG, the PBM binding z-score came out at 8.12.

Sequence TCTAGTTGGTCACGGAAGTCACACACGACGGGTA came in with a PBM binding z-score of 2.65.

Consider CCTGCTAGGTCATCGTCAGCTAATCTACAGTATG, for which the PBM binding z-score is 1.47.

In turn, AGTCAAAGTTCACTAGGTCACGTAAGATTCAGCT showed a PBM binding z-score of 7.31.

Consider CCGAGCAGGCCAATCTGGGTCACTCAAGGCTTGA, for which the PBM binding z-score worked out at 1.21.

For AGAATGAGGTTATTTAGATCAGGGAATTGCGGTC, the PBM binding z-score was 1.17.

In turn, GCTGCTAGGTCAGGTTGGTCAGCGAACGGGTACG showed a PBM binding z-score of 0.414.

The sequence AGTCAAAGTTCAGGACGAGGTTACGTAAAGCACG returned a PBM binding z-score of 4.2.

Regarding CCGACTGGGGCAGCAAGGTTACCATACCATCCGG, the PBM binding z-score was 0.147.

Sequence CCGAGTGGGGCAAAGGTTACCATACTCAGTACGA displayed a PBM binding z-score of 11.
